# Experimental data taken from PubChem BioAssay (NCATS).
# Several values for one entry are separate records, joined by “and”; a condition that tells them apart may be missing. Identical values can stand only once. Inconclusive results are not listed. Activity calls are given as the source filed them. Unless noted, calls follow the shape of the full dose curve.
# Experiments:
# [1] = target: Glucocorticoid receptor (Homo sapiens) (UniProt P04150); assay: qHTS assay for small molecule agonists of glucocorticoid receptor signaling (AID 588532; active = well fitted curve in the direction sought with a large enough effect in the signal ratio, with a control signal flat; the % refers to the signal ratio;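 also: 100% = dexamethasone at 0.1 µM and 0% = DMSO only wells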); conditions: HeLa MMTV-bla, beta-lactamase ratio, agonist, 18 h; activation: stronger effect = higher value, percent of dexamethasone control, DMSO zero
# How it was run: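 HeLa GRE-bla reporter cells; 18 h compound exposure at 37 C; 2 h CCF4 loading at room temperature; fluorescence at 460 and 530 nm; EC50 by Hill equation.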
# [2] = target: Peroxisome proliferator-activated receptor delta (Homo sapiens) (UniProt Q03181); assay: qHTS assay for small molecule agonists of peroxisome proliferator-activated receptor delta signaling (AID 588534);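 also: 0% = DMSO basal wells and 100% = positive control agonist at 10 µM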
# How it was run: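 EC50 and efficacy values derive from Hill fits of a concentration series in a beta-lactamase reporter cell assay. Exposure is 18 hrs at 37 C, with CCF4 fluorescence as the readout.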
# [3] = qHTS assay for small molecule antagonists of peroxisome proliferator-activated receptor delta signaling (AID 588535; active = well fitted inhibition curve with a large enough effect in the signal ratio, with a control signal flat, not every such curve was filed as active; the % refers to the signal ratio;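 as to max response: cells co-treated with a PPAR-delta agonist as stimulator during compound exposure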); conditions: HEK293T PPARd-UAS-bla, beta-lactamase FRET ratio, 18 h; 460 nm channel
# How it was run: (§1)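 Beta-lactamase reporter read-out (405 nm excitation, 460/530 nm emission) after CCF4 loading for 2 hrs at RT. HEK293T PPAR-delta-UAS-bla cells, 2% charcoal/dextran FBS, compounds for 18 hrs at 37 C. Hill fit gave IC50 and efficacy.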
# [4] = target: Peroxisome proliferator-activated receptor delta (Homo sapiens) (UniProt Q03181); assay: as above
# How it was run: as §1
# [5] = target: Peroxisome proliferator-activated receptor gamma (Homo sapiens) (UniProt P37231); assay: qHTS assay for small molecule agonists of peroxisome proliferator-activated receptor gamma signaling (AID 588536; active = well fitted curve in the direction sought with a large enough effect in the signal ratio, with a control signal flat, not every such curve was filed as active; the % refers to the signal ratio;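 also: 0% = DMSO basal wells and 100% = rosiglitazone at 2 µM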)
# How it was run: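 Using GeneBLAzer HEK293 cells, response was quantified by CCF4 fluorescence and normalized between basal DMSO (0%) and rosiglitazone 2 uM (100%); curves yielded half-maximal stimulation concentration and efficacy.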
# [6] = target: Peroxisome proliferator-activated receptor gamma (Homo sapiens) (UniProt P37231); assay: qHTS assay for small molecule antagonists of peroxisome proliferator-activated receptor gamma signaling (AID 588537; active = well fitted inhibition curve with a large enough effect in the signal ratio, with a control signal flat, not every such curve was filed as active; the % refers to the signal ratio; also: potency is read from the fitted curve at half-maximal effect)
# How it was run: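 Read-out: CCF4 fluorescence (ex 405, em 460/530 nm) after 2 h at RT. Cells were HEK293 carrying a UAS-bla reporter and treated 16 h at 37 C with compound plus rosiglitazone (50 nM final). Normalized to rosiglitazone and DMSO.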
# [7] = target: Vitamin D3 receptor (Homo sapiens) (UniProt P11473); assay: qHTS assay for small molecule antagonists of vitamin D receptor signaling (AID 588541);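 also: receptor activated by calcitriol during compound treatment; series mostly up to about 77 µM; % is scaled to controls: 0 for no effect and ±100 for the full control effect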
# How it was run: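 VDR-UAS-bla HEK293T cells in 2% charcoal-stripped FBS were stimulated with 1-alpha,25-dihydroxyvitamin D3 (3 nM final) plus compound for 16 h at 37 C. The beta-lactamase CCF4 readout was normalized to 50 nM agonist and DMSO, and Hill fits gave IC50.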
# [8] = target: Vitamin D3 receptor (Homo sapiens) (UniProt P11473); assay: qHTS assay for small molecule agonists of vitamin D receptor signaling (AID 588543);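 also: 0% = DMSO basal and 100% = reference agonist control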
# How it was run: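 Reporter cells (HEK293T, VDR-UAS-bla) were seeded in medium with 2% charcoal-stripped serum and incubated 5 h, then compounds in concentration series were added for 16 h at 37 °C. Stimulation was scaled between DMSO basal and 50 nM 1α,25-dihydroxyvitamin D3.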
# [9] = qHTS assay for small molecule agonists of retinoid X receptor alpha signaling (AID 588544); conditions: HEK293T RXRa-UAS-bla, beta-lactamase reporter, 18 h; 530 nm emission; also: potency is read from the fitted curve at half-maximal effect;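 as to activation: 0% = DMSO basal wells and 100% = reference agonist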
# [10] = target: Retinoic acid receptor RXR-alpha (Homo sapiens) (UniProt P19793); assay: as above
# [11] = target: Thyroid hormone receptor beta (Homo sapiens) (UniProt P10828); assay: qHTS assay for small molecule agonists of thyroid hormone receptor beta signaling (AID 588545)
# How it was run: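 Agonist activity was read as beta-lactamase CCF4 fluorescence (405 ex, 460/530 em), scaled between DMSO (0%) and 10 nM T3 (100%), then Hill-fitted for EC50 and efficacy. HEK 293 TR-UAS-bla cells in 2% charcoal/dextran FBS medium were exposed 18 h at 37 C.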
# [12] = target: Thyroid hormone receptor beta (Homo sapiens) (UniProt P10828); assay: qHTS assay for small molecule antagonists of thyroid hormone receptor beta signaling (AID 588547; active = well fitted inhibition curve with a large enough effect in the signal ratio, with a control signal flat, not every such curve was filed as active; the % refers to the signal ratio;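 also: cells stimulated with 0.4 nM T3 agonist during compound exposure; series mostly up to about 77 µM; % is scaled to controls: 0 for no effect and ±100 for the full control effect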); conditions: TR-UAS-bla HEK293, beta-lactamase ratio, antagonist mode, 18 h
# How it was run: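 TR-UAS-bla GripTite HEK293 cells in 2% charcoal/dextran FBS medium; compounds 0.59 nM to 92 uM with T3 at 0.4nM final, 18 h at 37 C. Beta-lactamase read by CCF4 fluorescence (460/530 nm); Hill fits gave IC50 and efficacy.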
# [13] = qHTS assay for environmental chemicals that activate the Aryl hydrocarbon Receptor (AhR) signaling pathway (AID 651777; active = well fitted curve in the direction sought with a large enough effect; an effect the other way counts as inactive or inconclusive; also: % of control where 0% means no effect; nearly all actives have a fitted effect of over 15% in size); conditions: 1A2-DRE human hepatoma cells, luciferase, 24 h; activation: stronger effect = higher value
# How it was run: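 1A2-DRE human hepatoma reporter line; 1,200 cells/well; cmpd or DMSO 24 h, 37 C/5% CO2; One-Glo 30 min RT; luciferase lum.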
# [14] = qHTS assay for small molecule agonists of the antioxidant response element (ARE) signaling pathway measured by Nrf2-dependant transcriptional activity (AID 720636; active = well fitted curve in the direction sought with a large enough effect in the repeat runs; an effect the other way counts as inactive or inconclusive; also: potency is read from the fitted curve at half-maximal effect;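 as to activation: HepG2 cells with an ARE-driven luciferase reporter; % of control where 0% means no effect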)
# How it was run: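 Cells: ARE-luc HepG2 with Nrf2-responsive luciferase. Medium contained 1% dialyzed FBS. Compound exposure lasted 16 hr at 37 C and 5% CO2, followed by ONE-Glo luciferase detection.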
# [15] = qHTS assay for small molecule agonists of the antioxidant response element (ARE) signaling pathway measured by Nrf2-dependant transcriptional activity - cell viability counter screen (AID 720653; active = well fitted curve in the direction sought with a large enough effect in the repeat runs; an effect the other way counts as inactive or inconclusive; also: % is scaled to controls: 0 for no effect and ±100 for the full control effect); conditions: ARE-bla HepG2 viability, CellTiter-Glo ATP luminescence, 16 h; max response: stronger effect = lower value
# How it was run: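 ARE-bla HepG2 cells treated with compounds for 16 h at 37C; this counter screen measures viability as intracellular ATP by CellTiter-Glo luminescence after 30 min at room temperature.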
# [16] = qHTS assay for cell viability of HEK293 cells (AID 743288; active = well fitted curve in the direction sought with a large enough effect; an effect the other way counts as inactive or inconclusive; also: % is scaled to controls: 0 for no effect and ±100 for the full control effect; nearly all actives have a fitted effect of over 50% in size); conditions: ATP luminescence (CellTiter-Glo), 18 h; max response: stronger effect = lower value
# How it was run: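 Viable-cell counts were inferred from luciferase-based ATP content in HEK293 cells seeded at 2,000/well, pre-incubated ≥5 h, then dosed with DMSO-solubilised compounds for 18 h at 37 C.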
# [17] = target: Nuclear receptor subfamily 1 group I member 2 (Rattus norvegicus) (UniProt Q9R1A7); assay: qHTS assay for small molecule activators of the rat pregnane X receptor (rPXR) signaling pathway (AID 651751; call rule not given here; also: 0% is about no effect); conditions: rPXR reporter cells, luciferase (One-Glo), 24 h
# [18] = qHTS assay for small molecule activators of the human pregnane X receptor (PXR) signaling pathway (AID 720659; call rule not given here; also: 0% is about no effect)
# [19] = target: Glucocorticoid receptor (Homo sapiens) (UniProt P04150); assay: qHTS assay for small molecule antagonists of glucocorticoid receptor signaling (AID 588533; active = well fitted inhibition curve with a large enough effect in the signal ratio, with a control signal flat, not every such curve was filed as active; the % refers to the signal ratio; also: % is scaled to controls: 0 for no effect and ±100 for the full control effect)
# How it was run: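 Antagonist-mode qHTS: compound titrations added to GRE-bla HeLa cells, then dexamethasone 2 nM final; 18 h, 37 C. CCF4 FRET fluorescence normalized to dexamethasone and DMSO; IC50 from Hill fit.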
# [20] = qHTS assay for small molecule antagonists of retinoid X receptor alpha signaling (AID 588546; active = well fitted inhibition curve with a large enough effect in the signal ratio, with a control signal flat, not every such curve was filed as active; the % refers to the signal ratio); conditions: HEK293T RXRa-UAS-bla, beta-lactamase ratio, antagonist mode; measured here: W530 green channel, cytotoxicity proxy
# How it was run: (§2)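 Beta-lactamase reporter inhibition, read as CCF4 fluorescence ratio (ex 405, em 460/530 nm) after 2 h at RT. HEK293T UAS-bla cells, 2500/well, were stimulated with 9-cis-RA at 500 or 100 nM final alongside test compound for 18 h at 37 C.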
# [21] = target: Retinoic acid receptor RXR-alpha (Homo sapiens) (UniProt P19793); assay: as above; conditions: HEK293T RXRa-UAS-bla, beta-lactamase ratio, antagonist mode
# How it was run: as §2
# [22] = qHTS assay for small molecule agonists of the antioxidant response element (ARE) signaling pathway (AID 651741; active = well fitted activation curve with a large enough effect in the signal ratio; the % refers to the signal ratio; also: potency is read from the fitted curve at half-maximal effect)
# How it was run: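 HepG2 ARE-bla reporter cells, 2,000/well; 5 h settle at 37 C/5% CO2; compound pin transfer (23 nL, DMSO); 16 h at 37 C; LiveBLAzer B/G FRET substrate, 2 h RT; fluorescence intensity read.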
# [23] = qHTS assay for small molecule activators of the nuclear factor-kappa B (NF-kB) signaling pathway (AID 651749; active = well fitted activation curve with a large enough effect in the signal ratio; the % refers to the signal ratio; also: series mostly up to about 77 µM; % of control where 0% means no effect); conditions: NF-kB-bla ME-180 cells, beta-lactamase FRET ratio, 16 h; activation: stronger effect = higher value
# How it was run: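 NF-kB-bla ME-180 cells, 2,000/well; 23 nL compound or DMSO pinned; 16 hr, 37C/5% CO2; beta-lactamase FRET read-out.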
# [24] = target: Peroxisome proliferator-activated receptor alpha (Homo sapiens) (UniProt Q07869); assay: qHTS assay for small molecule agonists of the peroxisome proliferator-activated receptor alpha (PPARalpha) signaling pathway (AID 651778; active = well fitted curve in the direction sought with a large enough effect; an effect the other way counts as inactive or inconclusive; also: % of control where 0% means no effect); conditions: PathHunter PPARalpha complementation, chemiluminescence, 6 h; max response: stronger effect = higher value
# How it was run: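 Enzyme-fragment complementation assay in which ligand-bound PPARalpha translocates and forms an active enzyme that generates chemiluminescence. Cells were plated overnight, exposed to compound for 6 hr at 37 C, and then given detection reagent for 60 min at room temperature.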
# [25] = qHTS assay for cell viability of the p53RE-bla HCT-116 cell line (AID 743292; active = well fitted curve in the direction sought with a large enough effect; an effect the other way counts as inactive or inconclusive; also: % is scaled to controls: 0 for no effect and ±100 for the full control effect; nearly all actives have a fitted effect of over 55% in size)
# How it was run: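 HCT-116 p53RE-bla cells seeded 4,000/well; 5 h at 37 C; compound (DMSO) added; 16 h at 37 C; CellTiter-Glo added, 30 min RT; luminescence read.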
# [26] = qHTS assay for small molecule activators of the p53 signaling pathway (AID 651743; active = well fitted activation curve with a large enough effect in the signal ratio, not every such curve was filed as active; the % refers to the signal ratio; also: series mostly up to about 92 µM; % of control where 0% means no effect); conditions: HCT-116 p53RE-bla, beta-lactamase FRET ratio, 16 h; activation: stronger effect = higher value
# How it was run: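 Reporter: beta-lactamase driven by p53 response elements, stably integrated in HCT-116 cells. Cells seeded at 4,000/well, 5 h preincubation, compound (DMSO) 16 h at 37 C; B/G FRET substrate 2 h RT; fluorescence intensity read.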
# Peroxisome proliferator-activated receptor gamma (Homo sapiens), sequence (P37231 whole entry, looked up): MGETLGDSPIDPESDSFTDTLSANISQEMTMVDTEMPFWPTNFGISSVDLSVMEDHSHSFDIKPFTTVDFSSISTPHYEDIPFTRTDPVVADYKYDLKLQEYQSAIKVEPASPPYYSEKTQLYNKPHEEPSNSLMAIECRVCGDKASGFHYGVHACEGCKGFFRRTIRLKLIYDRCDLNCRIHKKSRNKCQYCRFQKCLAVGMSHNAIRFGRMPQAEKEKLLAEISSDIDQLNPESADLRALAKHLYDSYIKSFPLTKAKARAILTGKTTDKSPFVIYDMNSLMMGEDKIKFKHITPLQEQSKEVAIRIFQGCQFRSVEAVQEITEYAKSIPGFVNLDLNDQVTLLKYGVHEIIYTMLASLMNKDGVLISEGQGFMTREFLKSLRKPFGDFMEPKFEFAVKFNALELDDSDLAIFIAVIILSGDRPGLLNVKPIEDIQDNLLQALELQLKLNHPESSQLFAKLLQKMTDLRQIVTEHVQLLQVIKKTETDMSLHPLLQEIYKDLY
# Glucocorticoid receptor (Homo sapiens), sequence (P04150 whole entry, looked up): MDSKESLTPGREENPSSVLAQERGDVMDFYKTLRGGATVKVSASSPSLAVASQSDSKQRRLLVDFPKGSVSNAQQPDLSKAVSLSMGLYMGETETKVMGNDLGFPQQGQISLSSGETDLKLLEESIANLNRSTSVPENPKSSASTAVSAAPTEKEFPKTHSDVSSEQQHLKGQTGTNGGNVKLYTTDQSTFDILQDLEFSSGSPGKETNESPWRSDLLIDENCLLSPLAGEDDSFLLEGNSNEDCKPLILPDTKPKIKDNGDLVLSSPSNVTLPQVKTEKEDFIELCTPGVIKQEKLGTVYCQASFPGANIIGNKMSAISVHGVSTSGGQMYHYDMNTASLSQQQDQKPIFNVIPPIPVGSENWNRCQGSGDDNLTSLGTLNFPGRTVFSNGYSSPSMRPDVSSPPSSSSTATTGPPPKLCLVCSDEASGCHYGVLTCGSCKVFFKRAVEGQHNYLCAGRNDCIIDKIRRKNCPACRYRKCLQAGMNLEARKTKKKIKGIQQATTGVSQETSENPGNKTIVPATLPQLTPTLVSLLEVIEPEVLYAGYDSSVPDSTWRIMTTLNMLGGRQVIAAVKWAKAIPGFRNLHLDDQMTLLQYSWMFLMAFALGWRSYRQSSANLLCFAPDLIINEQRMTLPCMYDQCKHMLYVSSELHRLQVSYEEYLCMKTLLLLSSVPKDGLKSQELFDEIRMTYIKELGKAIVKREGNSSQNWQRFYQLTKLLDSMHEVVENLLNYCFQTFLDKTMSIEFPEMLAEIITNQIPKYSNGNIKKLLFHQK
# Vitamin D3 receptor (Homo sapiens), sequence (P11473 whole entry, looked up): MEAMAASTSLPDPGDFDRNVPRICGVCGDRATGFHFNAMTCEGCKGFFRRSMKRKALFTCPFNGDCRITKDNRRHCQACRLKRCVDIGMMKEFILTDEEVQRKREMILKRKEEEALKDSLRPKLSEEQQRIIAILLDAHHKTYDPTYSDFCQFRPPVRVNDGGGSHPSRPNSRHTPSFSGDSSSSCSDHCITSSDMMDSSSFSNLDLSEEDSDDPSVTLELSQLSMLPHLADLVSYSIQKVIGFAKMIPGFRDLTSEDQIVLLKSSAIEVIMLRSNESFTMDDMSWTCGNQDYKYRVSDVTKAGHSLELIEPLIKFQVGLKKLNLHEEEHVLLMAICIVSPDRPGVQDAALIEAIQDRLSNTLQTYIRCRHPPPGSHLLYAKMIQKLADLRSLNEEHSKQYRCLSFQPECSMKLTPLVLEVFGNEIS
# Peroxisome proliferator-activated receptor alpha (Homo sapiens), sequence (Q07869 whole entry, looked up, the tested form may be a part): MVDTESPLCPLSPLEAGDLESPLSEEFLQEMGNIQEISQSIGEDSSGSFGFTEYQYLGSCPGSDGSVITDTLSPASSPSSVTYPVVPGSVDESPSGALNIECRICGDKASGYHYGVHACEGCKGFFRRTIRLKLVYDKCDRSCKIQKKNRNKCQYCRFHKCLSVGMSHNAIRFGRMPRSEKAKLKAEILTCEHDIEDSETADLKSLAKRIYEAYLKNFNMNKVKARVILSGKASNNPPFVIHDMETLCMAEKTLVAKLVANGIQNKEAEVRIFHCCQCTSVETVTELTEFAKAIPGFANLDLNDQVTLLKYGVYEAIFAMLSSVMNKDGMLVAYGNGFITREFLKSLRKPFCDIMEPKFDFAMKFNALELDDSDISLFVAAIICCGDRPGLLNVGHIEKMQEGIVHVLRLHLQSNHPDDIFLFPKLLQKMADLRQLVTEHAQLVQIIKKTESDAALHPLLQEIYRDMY
# Peroxisome proliferator-activated receptor delta (Homo sapiens), sequence (Q03181 whole entry, looked up): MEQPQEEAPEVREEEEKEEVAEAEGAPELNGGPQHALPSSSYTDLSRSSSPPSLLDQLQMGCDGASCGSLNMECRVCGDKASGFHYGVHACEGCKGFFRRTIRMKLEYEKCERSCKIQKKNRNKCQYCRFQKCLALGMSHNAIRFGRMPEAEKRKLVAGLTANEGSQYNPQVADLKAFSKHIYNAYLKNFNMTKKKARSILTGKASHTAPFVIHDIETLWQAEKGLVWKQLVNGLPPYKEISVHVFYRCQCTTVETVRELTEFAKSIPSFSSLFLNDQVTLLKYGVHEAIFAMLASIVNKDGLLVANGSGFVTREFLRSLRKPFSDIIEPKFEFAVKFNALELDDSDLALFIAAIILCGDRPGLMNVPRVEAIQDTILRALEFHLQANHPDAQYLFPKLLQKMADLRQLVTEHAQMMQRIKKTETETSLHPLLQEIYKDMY
# Thyroid hormone receptor beta (Homo sapiens), sequence (P10828 whole entry, looked up): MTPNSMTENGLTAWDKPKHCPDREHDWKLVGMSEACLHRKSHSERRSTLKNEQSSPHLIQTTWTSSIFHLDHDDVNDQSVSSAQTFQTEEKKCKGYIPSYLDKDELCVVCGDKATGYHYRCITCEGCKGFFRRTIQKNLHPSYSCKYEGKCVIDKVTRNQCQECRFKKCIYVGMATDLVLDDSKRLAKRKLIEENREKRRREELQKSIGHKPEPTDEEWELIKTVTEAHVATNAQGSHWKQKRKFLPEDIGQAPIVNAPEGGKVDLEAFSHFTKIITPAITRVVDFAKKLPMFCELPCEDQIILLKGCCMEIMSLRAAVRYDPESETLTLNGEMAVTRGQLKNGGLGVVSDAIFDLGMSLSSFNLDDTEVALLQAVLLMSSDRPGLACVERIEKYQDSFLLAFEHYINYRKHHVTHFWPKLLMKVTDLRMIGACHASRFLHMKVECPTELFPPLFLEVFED
# Retinoic acid receptor RXR-alpha (Homo sapiens), sequence (P19793 whole entry, looked up): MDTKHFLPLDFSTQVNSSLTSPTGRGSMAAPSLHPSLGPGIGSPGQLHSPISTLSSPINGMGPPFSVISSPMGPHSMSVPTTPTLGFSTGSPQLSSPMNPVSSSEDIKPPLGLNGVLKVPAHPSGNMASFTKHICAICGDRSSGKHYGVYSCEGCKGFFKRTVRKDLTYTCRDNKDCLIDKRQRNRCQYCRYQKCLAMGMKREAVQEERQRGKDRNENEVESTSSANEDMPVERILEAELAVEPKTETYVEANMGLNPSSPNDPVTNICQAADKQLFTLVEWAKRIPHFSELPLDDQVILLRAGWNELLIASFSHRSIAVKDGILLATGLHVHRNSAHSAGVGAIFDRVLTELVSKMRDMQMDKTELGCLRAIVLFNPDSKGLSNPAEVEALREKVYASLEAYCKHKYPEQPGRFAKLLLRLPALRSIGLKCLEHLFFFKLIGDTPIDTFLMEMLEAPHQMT
# Nuclear receptor subfamily 1 group I member 2 (Rattus norvegicus), sequence (Q9R1A7 whole entry, looked up): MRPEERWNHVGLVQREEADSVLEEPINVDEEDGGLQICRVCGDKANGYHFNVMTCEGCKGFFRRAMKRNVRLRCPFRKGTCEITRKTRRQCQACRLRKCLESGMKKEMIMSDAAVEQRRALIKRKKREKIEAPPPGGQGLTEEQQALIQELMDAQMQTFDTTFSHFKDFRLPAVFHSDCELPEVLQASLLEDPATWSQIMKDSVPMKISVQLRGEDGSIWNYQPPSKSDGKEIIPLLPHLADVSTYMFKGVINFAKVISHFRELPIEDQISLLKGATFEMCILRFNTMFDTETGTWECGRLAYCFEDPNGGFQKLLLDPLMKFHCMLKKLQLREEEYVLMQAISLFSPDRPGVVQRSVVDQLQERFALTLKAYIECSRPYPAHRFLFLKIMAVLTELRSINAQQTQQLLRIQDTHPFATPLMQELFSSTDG
smiles,measurement,setting,value
CCc1cnc(C2=NC(C)(C(C)C)C(=O)N2)c(C(=O)O)c1 (stereo not given),activation,[1],-7.69% (inactive)
same,outcome,[2],inactive
same,max response,[3],6.03%
same,Potency,[4],inactive
same,Potency,[5],inactive
same,Potency,[6],inactive
same,Potency,[7],inactive
same,outcome,[8],inactive
same,max response,[9],-15.1%
same,Potency,[10],inactive
same,Potency,[11],inactive
same,activity change % (negative = inhibition),[12],-0.801% (inactive)
same,activation,[13],-2.09% (inactive)
same,Potency,[14],inactive
same,max response,[15],16.5% (inactive)
same,max response,[16],4.64% (inactive)
same,max response,[17],-2.79% (inactive)
same,outcome,[18],inactive
O=[N+]([O-])c1ccc(Oc2ccc(Cl)cc2Cl)cc1,Potency,[19],inactive
same,outcome,[2],inactive
same,max response,[3],-2.51%
same,Potency,[5],inactive
same,Potency,[6],inactive
same,Potency,[7],inactive
same,outcome,[8],inactive
same,Potency,[11],inactive
same,max response,[20],-7.09%
same,max response,[21],5.62% (inactive)
same,activity change % (negative = inhibition),[12],-8.47% (inactive)
same,Potency,[22],48.6 µM (active)
same,activation,[23],-1.65% (inactive)
same,activation,[13],0.167% (inactive)
same,max response,[24],5% (inactive)
same,max response,[15],-3.33% (inactive)
same,max response,[16],-5.28% (inactive)
same,Potency,[25],inactive
same,max response,[17],6.97% (inactive)
CCOc1cc(Oc2ccc(C(F)(F)F)cc2Cl)ccc1[N+](=O)[O-],activation,[1],-12.9% (inactive)
same,Potency,[19],inactive
same,outcome,[2],inactive
same,Potency,[11],inactive
same,max response,[20],-9.67%
same,max response,[21],-3.17% (inactive)
same,activation,[26],3.72% (inactive)
same,activation,[13],3.8% (inactive)
same,Potency,[14],inactive
same,max response,[15],-9.09% (inactive)
same,max response,[16],-7.71% (inactive)
N#Cc1c[nH]cc1-c1cccc2c1OC(F)(F)O2,activation,[1],-6.3% (inactive)
same,outcome,[2],inactive
same,Potency,[6],31.6 µM (active)
same,outcome,[8],inactive
same,max response,[9],-13.3%
same,Potency,[10],2.24 µM (active)
same,Potency,[11],inactive
same,activation,[23],-3.39% (inactive)
same,max response,[24],-0.738% (inactive)
same,Potency,[14],inactive
same,max response,[16],-14.2% (inactive)
same,Potency,[25],inactive
COC(=O)N(C(=O)N1COC2(C(=O)OC)Cc3cc(Cl)ccc3C2=N1)c1ccc(OC(F)(F)F)cc1 (stereo not given),activation,[1],17.1% (inactive)
same,max response,[3],21%
same,Potency,[4],inactive
same,Potency,[7],inactive
same,outcome,[8],inactive
same,activation,[26],-1.52% (inactive)
same,activation,[13],2.68% (inactive)
same,max response,[24],-1.75% (inactive)
same,Potency,[14],inactive
same,max response,[15],-4.11% (inactive)
same,max response,[16],-21.9% (inactive)
same,Potency,[25],inactive
S=C([S-])NCCNC(=S)[S-].[Mn+2],activation,[1],-3.05% (inactive)
same,Potency,[22],30.6 µM (active) and 27.3 µM (active)
same,Potency,[14],61.1 µM (active)
